Measurements as given in PubChem BioAssay AID1347131 (National Center for Advancing Translational Sciences (NCATS), 2019).
About 2,000 (0.49%) of roughly 410,000 compounds were called active. Entries that show only a call come without a potency. About 8% were inconclusive and are not listed. This is one part of a sample in which actives are shown more often than they occur. Calls come from the whole dose curve; tested in HEK293 reporter line.

assay: qHTS Assay for Foot and Mouth Disease Virus Antivirals: Primary Screen against the MLPCN compound library; settings: FMDV antiviral cell-based qHTS; series mostly up to 57.9 µM; note: nearly all actives have a fitted effect of over 55% in size
Potency is the fitted concentration of half-maximal effect.

Compound | Potency
N#Cc1cc2c(nc1SCC(=O)Nc1ccc(OC(F)(F)F)cc1)C1CCN2CC1 | 15.8 µM (active)
CCOC(=O)C1CCN(S(=O)(=O)c2cccc(C(=O)Nc3ccccc3)c2)CC1 | inactive
CC(=O)Nc1ccc(S(=O)(=O)N(C)CC(=O)Nc2ccc(Br)cc2F)cc1 | inactive
O=C(Nc1ccc(Br)cc1)c1cccc(N2C(=O)C3CCCCC3C2=O)c1 (centres undefined) | inactive
COc1cc(/C=C(\C#N)c2ccccn2)ccc1OCC(=O)Nc1cccc(C(F)(F)F)c1 | inactive
Cc1ccc(CN2CCc3nc(N4CCN(c5ccccc5F)CC4)ncc3C2)s1 | inactive
CCCc1cnc(N2CCN(C(=O)c3ccc(F)cc3)CC2)nc1 | inactive
CCC(=O)N1CCc2cc(S(=O)(=O)CCC(=O)N3CCN(c4ccc(C(C)=O)cc4)CC3)ccc21 | inactive
N#CC1=C(N)C(C#N)(C#N)[C@H](c2ccoc2)[C@H]2CN(Cc3ccccc3)CC=C12 | inactive
COc1cccc(/C=N/Nc2ccc(C(=O)O)cc2)c1O | inactive
CC(=O)Nc1ccc(S(=O)(=O)c2ccc([N+](=O)[O-])cc2)cc1 | inactive
CC(C)(C)n1ncc2c(=O)n(CC(=O)NCc3ccccc3)cnc21 | 20 µM (active)
Cc1ccc(Cl)c(OCCN2CCc3ccccc3C2)c1 | inactive
CC(=O)c1ccc(-c2cc([C@H]3[C@H]4C=CC[C@@H](C)[C@@H]4C(=O)N3Cc3ccccc3)ccc2F)cc1 | inactive
[N-]=[N+]=CC(=O)C(Cc1ccccc1)N1C(=O)c2ccccc2C1=O (centres undefined) | inactive
O=C(c1ccco1)N1CCN(c2ncnc3c2[nH]c2ccc(Br)cc23)CC1 | 31.6 µM (active)
Cc1ccc(NC(=O)c2ccc(NC(=O)c3ccccc3)cc2)cc1C | inactive
c1ccc(C2=Nn3c(nnc3-c3ccccn3)SC2)cc1 | inactive
COc1ccc(C(C)(O)c2nc(-c3ccc(S(C)(=O)=O)cc3)cs2)cc1 (centres undefined) | inactive
O=C(c1cc2ccc3cccnc3c2[nH]1)N1CCN(c2cccc(Cl)c2)CC1 | inactive
CCc1nnc(NC(=O)CSc2nc(-c3ccccc3)cc(-c3ccc(F)cc3)c2C#N)s1 | inactive
CCOc1cc(-c2c(C#N)c(=O)[nH]c3c2c(C)nn3-c2ccc(F)cc2)ccc1O | inactive
COc1ccc2nc(NC(=O)c3ccco3)sc2c1 | 15.8 µM (active)
COc1cc(NS(=O)(=O)c2ccc(C)cc2C)cc(OC)c1OC | 20 µM (active)
CCOC(=O)/C(O)=C(\C#N)c1nc2ccccc2[nH]1 | inactive

Compound | Potency
Cc1ccc(S(=O)(=O)C2(S(=O)(=O)c3ccc(C)cc3)CC2)cc1 | inactive
c1ccc(-c2nnc(-c3ccccn3)s2)nc1 | 14.1 µM (active)
C=CCc1ccccc1OCC(O)CN1CCN(c2ccccc2OC)CC1 (centres undefined) | inactive
Cc1ccc(S(=O)(=O)N(C)CC(=O)Nc2ccncc2)cc1 | inactive
O=C(c1cc2ccc3cccnc3c2[nH]1)N1CCCCC1 | 14.1 µM (active)
COc1cc(NC(=O)Nc2cccc(Cl)c2)c(C(=O)O)cc1OC | inactive
CC(Sc1nc2ccccc2c(=O)n1CC1CCCO1)C(=O)N(C)c1ccccc1 (centres undefined) | inactive
COc1ccc2c(c1)C1(C)CC(C)(C)N2C(=O)N1c1ccccc1 (centres undefined) | inactive
Cc1cc(C)cc(NC(=O)c2ccc(N3C(=O)C4CCCCC4C3=O)cc2)c1 (centres undefined) | inactive
COc1ccc2c(Cl)c(C(=O)OCC(=O)c3ccc4c(c3)NC(=O)CO4)sc2c1Cl | inactive
COc1ccc(CN2CCNC(=O)C2CC(=O)N(C)Cc2ccno2)c(F)c1 (centres undefined) | inactive
O=C(NCCc1nc(-c2ccc(F)cc2)no1)c1ccc(F)cc1 | inactive
CCCCCn1c(NC(=O)c2ccco2)c(C(=O)OCC)c2nc3ccccc3nc21 | inactive
CC(=O)Nc1ccc(S(=O)(=O)Nc2nc3ccccc3s2)cc1 | inactive
O=C(O)c1ccccc1-c1nc2ccccc2n1-c1ccccc1 | inactive
Cc1nnc(SCC(=O)N2CCCC2)n1-c1ccc(F)cc1 | inactive
CC(C)(C)n1ncc2c(=O)n(CC(=O)Nc3ccc(Cl)cc3)cnc21 | inactive
COc1cc(OC)cc(C(=O)N[C@H](C(=O)Nc2nc3ccccc3[nH]2)C(C)C)c1 | inactive
Cc1ccc(NC(=S)Nc2ccc3[nH]c(=O)[nH]c3c2)cc1 | inactive
COc1ccc(/C=N/NC(=S)Nc2cc(S(=O)(=O)N3CCOCC3)ccc2N2CCOCC2)cc1O | inactive
Cc1ccc(F)c([C@H]2C3C=CCC(c4ccccc4)C3C(=O)N2Cc2ccccc2)c1 (some centres undefined) | inactive
Cc1cc(OCc2nc(-c3ccncc3)no2)cc(C)c1Cl | inactive
FC(F)(F)c1ccccc1N1CC1c1ccncc1 (centres undefined) | inactive
CC(C)c1cc(Br)c(NC(=O)Nc2cccnc2)c(Br)c1 | inactive
COc1ccc2[nH]cc(CCNc3ccnc(-c4c(C)noc4C)n3)c2c1 | inactive

Compound | Potency
CCCCN1C[C@H](CSC)[C@@H](CC(=O)NC)C1=O | inactive
Cc1cc(N2CCN(C(=O)c3ccco3)CC2)n2nc(-c3cccc(Cl)c3)cc2n1 | 22.4 µM (active)
COc1cc(NC(=O)c2noc3c2CCc2ccccc2-3)cc(OC)c1OC | inactive
O=C(CSc1nnc2c(Cl)cc(Cl)cn12)N1CCOCC1 | inactive
Cc1ccc(NC(=O)c2cc(-c3cccs3)nc3ccccc23)c(C)c1 | inactive
COc1cccc(/C=N/NC(N)=S)c1OCc1cccc(Cl)c1 | 22.4 µM (active)
COc1ccc(C(=O)Nc2ccc(C)c(S(=O)(=O)N3CCOCC3)c2)cc1S(=O)(=O)N1CCCC1 | inactive
CC(C)[C@@H](C(=O)N1CCN(Cc2ccc3c(c2)OCO3)CC1)n1nnc2ccccc2c1=O | inactive
Cc1cc(C)c(C(N)=O)c(SCC(=O)c2cc(C)c(C)cc2C)n1 | inactive
CCc1ccc2oc(-c3cc(N)ccc3Cl)nc2c1 | 17.8 µM (active)
CCOc1ccccc1N1CCN(CC(=O)Nc2ccccc2C(=O)NC2CC2)CC1 | inactive
CC(C)CC(=O)Nc1ccccc1N1CCN(c2ccccc2)CC1 | inactive
CCc1cc(C(=O)N2CCCC(C(=O)c3ccc(Cl)cc3)C2)no1 (centres undefined) | inactive
CCC(=O)N1CCc2cc(Br)cc(S(=O)(=O)CCC(=O)NCc3ccccc3OC)c21 | inactive
COc1ccccc1CNC(=O)c1ccc(CS(=O)(=O)c2ccccc2C)o1 | inactive
O=C(CSc1nnc(NC(=O)c2ccc3c(c2)OCO3)s1)NCc1ccco1 | 17.8 µM (active)
COc1cc(CNc2ncnc3c2ncn3[C@H]2CN(Cc3ccc(F)cc3)C[C@@H](CO)O2)cc(OC)c1OC | inactive
Clc1ccc(-c2cn3cc(Br)ccc3n2)cc1Cl | 14.1 µM (active)
O=C(/C=C/Nc1ccccc1)c1ccccc1 | 7.94 µM (active)
CCN(CC)c1ccc2c(Cl)c(Br)c(=O)oc2c1 | 31.6 µM (active)
COc1ccc(-c2cc3c(=O)n(CC(=O)Nc4cccc(Cl)c4)nc(C)n3n2)cc1 | inactive
CN1CCN(C(=O)c2cc3nc(-c4ccccc4)cc(C(F)(F)F)n3n2)CC1 | inactive
CCCOc1ccccc1C(=O)N(Cc1cccc(Br)c1)C1CCS(=O)(=O)C1 (centres undefined) | inactive
Cc1ccc(/C=C/c2nc3ccccc3c(=O)n2CCc2ccccc2)cc1 | inactive
